# Data published in the supplement of paper PMC8728848.
# About 410 targets per protein were measured; listed, in parts, are those with the strongest signals and a random draw of the rest.
# B1: PNGase F (Flavobacterium meningosepticum) (protein)
# chain: GIPAPADNTVNIKTFDKVKNAFGDGLSQSAEGTFTFPADVTAVKTIKMFIKNECPNKTCLEWDRYANVYVKNKTTGEWYEIGRFITPYWVGTEKLPRGLEIDVTDFKSLLSGNTELKIYTETWLAKGREYSVDFDIVYGTPDYKYSAVVPVVQYNKSSIDGVPYGKAHTLALKKNIQLPTNTEKAYLRTTISGWGHAKPYDAGSRGCAEWCFRTHTIAINNSNTFQHQLGALGCSANPINNQSPGNWTPDRAGWCPGMAVPTRIDVLNNSLIGSTFSYEYKFQNWTNNGTNGDAFYAISSFVIAKSNTPISAPVVTNLDPHHHHHH
# Experiments:
# Experiment in all cases: glycan array binding signal (z-score within array); higher = stronger binding
# Conditions in all cases: glycan notation: IUPAC condensed, linker removed; mutation: D57L
# [1] = molecular target: GlcNAc(b1-2)[GlcNAc(b1-4)]Man(a1-3)[GlcNAc(b1-4)][GlcNAc(b1-2)[GlcNAc(b1-6)]Man(a1-6)]Man(b1-4)GlcNAc(b1-4)GlcNAc
# Summary of the method: (§1)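 Glycan array data came from 3228 arrays in the Consortium for Functional Glycomics database, and only arrays with an available protein sequence were kept. Glycan names were put into IUPAC-condensed notation, and columns mapping to the same glycan were averaged. The binding signal is a within-array Z-score, averaged across arrays of one protein sequence run at different concentrations or buffers and across linkers. A negative Z-score can be read as non-binding.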
# [2] = molecular target: GlcNAc(b1-3)Gal(b1-4)GlcNAc(b1-2)Man(a1-3)[GlcNAc(b1-3)Gal(b1-4)GlcNAc(b1-2)Man(a1-6)]Man(b1-4)GlcNAc(b1-4)GlcNAc
# Summary of the method: as §1
# [3] = molecular target: GlcNAc(b1-3)Gal(b1-4)GlcNAc(b1-3)Gal(b1-4)GlcNAc(b1-3)Gal(b1-4)GlcNAc(b1-3)Gal(b1-4)GlcNAc(b1-2)Man(a1-3)[GlcNAc(b1-3)Gal(b1-4)GlcNAc(b1-3)Gal(b1-4)GlcNAc(b1-3)Gal(b1-4)GlcNAc(b1-3)Gal(b1-4)GlcNAc(b1-2)Man(a1-6)]Man(b1-4)GlcNAc(b1-4)[Fuc(a1-6)]GlcNAc
# Summary of the method: as §1
# [4] = molecular target: GlcNAc(b1-3)Gal(b1-4)GlcNAc(b1-3)GalNAc
# Summary of the method: as §1
# GlcNAc(b1-3)Man = molecular target: GlcNAc(b1-3)Man
# Summary of the method: as §1
# [5] = molecular target: GlcNAc(b1-4)Gal(b1-4)GlcNAc
# Summary of the method: as §1
# Kdn(a2-6)Gal(b1-4)GlcNAc = molecular target: Kdn(a2-6)Gal(b1-4)GlcNAc
# Summary of the method: as §1
# Man(a1-2)Man(a1-3)Man = molecular target: Man(a1-2)Man(a1-3)Man
# Summary of the method: as §1
# Man(a1-3)[Man(a1-6)]Man = molecular target: Man(a1-3)[Man(a1-6)]Man
# Summary of the method: as §1
# [6] = molecular target: Man(a1-3)[Man(a1-6)]Man(a1-6)[Man(a1-3)]Man
# Summary of the method: as §1
# [7] = molecular target: Man(a1-3)[Man(a1-6)]Man(b1-4)GlcNAc(b1-4)GlcNAc
# Summary of the method: as §1
# [8] = molecular target: Neu5Ac(a2-3)Gal(b1-3)GalNAc(b1-4)[Neu5Ac(a2-3)]Gal(b1-4)Glc
# Summary of the method: as §1
# [9] = molecular target: Neu5Ac(a2-3)Gal(b1-3)GlcNAc(b1-2)Man
# Summary of the method: as §1
# [10] = molecular target: Neu5Ac(a2-3)Gal(b1-3)GlcNAc(b1-2)Man(a1-3)[GlcNAc(b1-4)][Neu5Ac(a2-3)Gal(b1-3)GlcNAc(b1-2)Man(a1-6)]Man(b1-4)GlcNAc(b1-4)GlcNAc
# Summary of the method: as §1
# [11] = molecular target: Neu5Ac(a2-3)Gal(b1-3)GlcNAc(b1-6)GalNAc
# Summary of the method: as §1
# [12] = molecular target: Neu5Ac(a2-3)Gal(b1-3)GlcNAc6S
# Summary of the method: as §1
# [13] = molecular target: Neu5Ac(a2-3)Gal(b1-4)GlcNAc(b1-2)Man
# Summary of the method: as §1
# [14] = molecular target: Neu5Ac(a2-3)Gal(b1-4)GlcNAc(b1-3)Gal(b1-4)GlcNAc
# Summary of the method: as §1
# [15] = molecular target: Neu5Ac(a2-3)Gal(b1-4)GlcNAc(b1-3)Gal(b1-4)GlcNAc(b1-2)Man(a1-3)[Neu5Ac(a2-3)Gal(b1-4)GlcNAc(b1-3)Gal(b1-4)GlcNAc(b1-2)Man(a1-6)]Man(b1-4)GlcNAc(b1-4)GlcNAc
# Summary of the method: as §1
# [16] = molecular target: Neu5Ac(a2-3)Gal(b1-4)GlcNAc(b1-3)Gal(b1-4)GlcNAc(b1-3)Gal(b1-4)GlcNAc(b1-2)Man(a1-3)[Neu5Ac(a2-3)Gal(b1-4)GlcNAc(b1-3)Gal(b1-4)GlcNAc(b1-3)Gal(b1-4)GlcNAc(b1-2)Man(a1-6)]GalNAc
# Summary of the method: as §1
# [17] = molecular target: Neu5Ac(a2-3)Gal(b1-4)GlcNAc(b1-6)[Gal(b1-3)]GalNAc
# Summary of the method: as §1
# [18] = molecular target: Neu5Ac(a2-3)Gal(b1-4)[Fuc(a1-3)]GlcNAc(b1-6)[Neu5Ac(a2-3)Gal(b1-3)]GalNAc
# Summary of the method: as §1
# Neu5Ac(a2-3)GalNAc = molecular target: Neu5Ac(a2-3)GalNAc
# Summary of the method: as §1
# [19] = molecular target: Neu5Ac(a2-6)Gal(b1-4)GlcNAc(b1-3)[Neu5Ac(a2-6)Gal(b1-4)GlcNAc(b1-6)]GalNAc
# Summary of the method: as §1
# [20] = molecular target: Neu5Ac(a2-6)Gal(b1-4)GlcNAc6S
# Summary of the method: as §1
# [21] = molecular target: Neu5Ac(a2-6)GalNAc(b1-4)GlcNAc
# Summary of the method: as §1
# [22] = molecular target: Neu5Ac(a2-8)Neu5Ac(a2-3)Gal(b1-3)GalNAc(b1-4)[Neu5Ac(a2-3)]Gal(b1-4)Glc
# Summary of the method: as §1
# [23] = molecular target: Neu5Ac9Ac(a2-3)Gal(b1-4)GlcNAc
# Summary of the method: as §1
# [24] = molecular target: Neu5Gc(a2-6)Gal(b1-4)GlcNAc
# Summary of the method: as §1
# [25] = molecular target: Neu5Gc(a2-8)Neu5Gc(a2-3)Gal(b1-4)GlcNAc(b1-3)Gal(b1-4)GlcNAc
# Summary of the method: as §1
binder,measurement,setting,value
B1,glycan array binding signal (z-score),[1],-0.146
same,glycan array binding signal (z-score),[2],0.239
same,glycan array binding signal (z-score),[3],0.677
same,glycan array binding signal (z-score),[4],0.274
same,glycan array binding signal (z-score),GlcNAc(b1-3)Man,2.62
same,glycan array binding signal (z-score),[5],-0.997
same,glycan array binding signal (z-score),Kdn(a2-6)Gal(b1-4)GlcNAc,0.05
same,glycan array binding signal (z-score),Man(a1-2)Man(a1-3)Man,-1.18
same,glycan array binding signal (z-score),Man(a1-3)[Man(a1-6)]Man,0.446
same,glycan array binding signal (z-score),[6],3.32
same,glycan array binding signal (z-score),[7],0.156
same,glycan array binding signal (z-score),[8],0.797
same,glycan array binding signal (z-score),[9],-0.518
same,glycan array binding signal (z-score),[10],0.012
same,glycan array binding signal (z-score),[11],0.237
same,glycan array binding signal (z-score),[12],1.09
same,glycan array binding signal (z-score),[13],3.1
same,glycan array binding signal (z-score),[14],-0.525
same,glycan array binding signal (z-score),[15],0.19
same,glycan array binding signal (z-score),[16],0.914
same,glycan array binding signal (z-score),[17],2.77
same,glycan array binding signal (z-score),[18],0.57
same,glycan array binding signal (z-score),Neu5Ac(a2-3)GalNAc,1.19
same,glycan array binding signal (z-score),[19],-0.712
same,glycan array binding signal (z-score),[20],0.924
same,glycan array binding signal (z-score),[21],-1
same,glycan array binding signal (z-score),[22],-0.06
same,glycan array binding signal (z-score),[23],-1.04
same,glycan array binding signal (z-score),[24],0.069
same,glycan array binding signal (z-score),[25],-0.629
